Results filed as inconclusive are left out. Activity calls are given as the source filed them. How the source made its calls, unless noted: active means hit-call score of the fitted dose curve at least 0.9, where 1 is the maximum; inconclusive means response in the unintended direction; inactive means score below 0.9.

Experiment [1] concerns the target Glucocorticoid receptor (Homo sapiens) (UniProt P04150). Put plainly: ATG_GR_TRANS: Attagene TRANS-FACTORIAL HepG2 Assay for human Glucocorticoid Receptor (GR) (AID 2282978).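 Further: activators score as hits since higher reporter transcript over DMSO is fitted.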 As to conditions: HepG2 Attagene TRANS GR reporter, mRNA transcription. Put shortly: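 In this trans-factorial format, exogenous NR-GAL4 chimeric proteins in transfected HepG2 cells regulate GAL4-UAS reporter transcription. After 24 h treatment, reporter mRNA induction relative to DMSO is read by RT-PCR and capillary electrophoresis.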

The target of experiment [2] is Oxysterols receptor LXR-alpha (Homo sapiens) (UniProt Q13133). Put plainly: ATG_LXRa_TRANS: Attagene TRANS-FACTORIAL HepG2 Assay for human Liver X Receptor alpha (LXRa) (AID 2282980). To be noted: HepG2 Attagene TRANS reporter, LXRa transactivation. Put shortly:
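In this multiplexed TRANS system, compounds act on HepG2 cells carrying GAL4-UAS reporter units and a receptor-GAL4 fusion for 24 h. Induced reporter RNA is amplified, fluorescently labelled and sized by capillary electrophoresis, with DMSO as baseline.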

Experiment [3] concerns the target Hepatocyte nuclear factor 4-alpha (Homo sapiens) (UniProt P41235). Put plainly: ATG_HNF4a_TRANS: Attagene TRANS-FACTORIAL HepG2 Assay for human Hepatocyte Nuclear Factor 4 alpha (HNF4a) (AID 2282982). As to conditions: HepG2 HNF4a transactivation reporter, mRNA readout. In outline:
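Multiplexed reporter assay: transfected HepG2, 24 h exposure, total RNA → oligo(dT) RT → PCR → 6-FAM extension → HpaI digest → CE fluorescence. DMSO = negative control.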

Experiment [4] can be described thus: ATG_M_06_TRANS: Attagene TRANS-FACTORIAL HepG2 Assay for M06 Transcription Factor (Internal Marker) (AID 2282983).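 Further: reporter transcript level by RT-PCR then capillary electrophoresis fluorescence.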 To be noted: HepG2 Attagene TRANS M06 internal marker reporter. In outline:
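Multi-reporter-transfected HepG2, 24 h treatment; reporter transcripts quantified via RT-PCR, primer-extension labelling and CE. DMSO-normalized gain-of-signal fit.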

Experiment [5] can be described thus: ATG_M_32_TRANS: Attagene TRANS-FACTORIAL HepG2 Assay for M32 Transcription Factor (Internal Marker) (AID 2282984).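 Further: transcript level of a background control reporter unit measured by RT-PCR and capillary electrophoresis.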 To be noted: HepG2 Attagene TRANS M32 internal marker reporter. In outline:
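Cell-based TRANS-format assay in HepG2: exogenous chimeric GAL4 reporter units transiently expressed, compounds applied 24 h. Reporter mRNA detected by RT-PCR plus capillary electrophoresis; this readout is an internal background marker.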

Experiment [6] addresses Transcriptional activator Myb (Homo sapiens) (UniProt P10242). Put plainly: ATG_Myb_CIS: Attagene CIS-FACTORIAL HepG2 Assay for human Myeloblastosis (Myb) Proto-Oncogene Transcription Factor (AID 2282986; active means hit-call score of the fitted dose curve at least 0.9, where 1 is the maximum; inactive means score below 0.9). As to conditions: HepG2 Attagene CIS-FACTORIAL Myb reporter transcription; actives raise or lower the signal. Put shortly:
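Steps: transfect HepG2 with cis-regulated reporter units; dose with chemical for 24 h; isolate RNA, reverse-transcribe, PCR-amplify and FAM-label reporter sequences; digest with HpaI; resolve by capillary electrophoresis. Activity fitted in both directions relative to DMSO.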

The target in experiment [7] is Nuclear respiratory factor 1 (Homo sapiens) (UniProt Q16656). Put plainly: ATG_NRF1_CIS: Attagene CIS-FACTORIAL HepG2 Assay for human Nuclear Respiratory Factor 1 (NRF1) Orphan Gene (AID 2282987; active means hit-call score of the fitted dose curve at least 0.9, where 1 is the maximum; inactive means score below 0.9). As to conditions: HepG2 NRF1 cis-element reporter, Attagene multiplex; actives raise or lower the signal. In outline: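 Fluorescence intensity of labelled reporter cDNA fragments, resolved by capillary electrophoresis, served as readout for NRF1 cis-element activity. Transiently transfected HepG2 cells were dosed for 24 hours; activity in either direction was fitted against DMSO negative control.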

The target in experiment [8] is Nuclear receptor subfamily 4 group A member 2 (Homo sapiens) (UniProt P43354). Put plainly: ATG_NURR1_TRANS: Attagene TRANS-FACTORIAL HepG2 Assay for human Nuclear Receptor Related Protein 1 (NURR1) (AID 2282985). To be noted: HepG2 Attagene TRANS reporter, mRNA readout. In outline: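 Measures transcriptional activation by an exogenous NR-Gal4 chimera in transfected HepG2 liver cells. After 24 h, reporter RNA is reverse-transcribed, amplified and resolved by capillary electrophoresis; DMSO defines baseline.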

Experiment [9] concerns the target Oxysterols receptor LXR-beta (Homo sapiens) (UniProt P55055). Put plainly: ATG_LXRb_TRANS: Attagene TRANS-FACTORIAL HepG2 Assay for human Liver X Receptor beta (LXRb) (AID 2282981). To be noted: HepG2 Attagene TRANS GAL4-LXRb reporter, mRNA. Put shortly:
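After 24 h of chemical treatment, transfected HepG2 cells yield total RNA; reporter cDNA is PCR-amplified, FAM-labelled, HpaI-cut and run on capillary electrophoresis. Signal reflects chimeric LXRb-Gal4 activity on GAL4-UAS reporters.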

Experiment [10] has as its target Bile acid receptor (Homo sapiens) (UniProt Q96RI1). Put plainly: ATG_FXR_TRANS: Attagene TRANS-FACTORIAL HepG2 Assay for Farnesoid X Receptor (FXR) (AID 2282979).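 Further: hits raise reporter mRNA above DMSO so AC50 marks FXR activation.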 To be noted: HepG2 Attagene TRANS FXR-GAL4 reporter transcription. In outline: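 After 24 h chemical treatment of transfected HepG2 cells, GAL4-UAS reporter transcripts driven by an exogenous FXR-GAL4 fusion were measured by RT-PCR and capillary electrophoresis. Increases over DMSO were fitted.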

Chain of Nuclear respiratory factor 1 (Homo sapiens) (Q16656 whole entry, looked up, the tested form may be a part): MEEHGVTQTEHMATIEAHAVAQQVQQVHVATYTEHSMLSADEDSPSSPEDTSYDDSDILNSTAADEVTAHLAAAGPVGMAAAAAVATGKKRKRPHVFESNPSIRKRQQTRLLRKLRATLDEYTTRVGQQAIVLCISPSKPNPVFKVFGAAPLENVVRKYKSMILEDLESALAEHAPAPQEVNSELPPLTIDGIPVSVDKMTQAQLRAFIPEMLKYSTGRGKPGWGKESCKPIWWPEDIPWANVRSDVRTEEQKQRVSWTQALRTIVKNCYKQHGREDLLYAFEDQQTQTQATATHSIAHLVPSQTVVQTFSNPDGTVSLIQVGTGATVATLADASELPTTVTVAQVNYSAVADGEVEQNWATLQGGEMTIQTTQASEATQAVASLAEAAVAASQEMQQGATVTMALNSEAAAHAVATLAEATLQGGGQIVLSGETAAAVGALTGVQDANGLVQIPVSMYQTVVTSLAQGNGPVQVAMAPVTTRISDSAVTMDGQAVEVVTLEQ
Chain of Oxysterols receptor LXR-alpha (Homo sapiens) (Q13133 whole entry, looked up, the tested form may be a part): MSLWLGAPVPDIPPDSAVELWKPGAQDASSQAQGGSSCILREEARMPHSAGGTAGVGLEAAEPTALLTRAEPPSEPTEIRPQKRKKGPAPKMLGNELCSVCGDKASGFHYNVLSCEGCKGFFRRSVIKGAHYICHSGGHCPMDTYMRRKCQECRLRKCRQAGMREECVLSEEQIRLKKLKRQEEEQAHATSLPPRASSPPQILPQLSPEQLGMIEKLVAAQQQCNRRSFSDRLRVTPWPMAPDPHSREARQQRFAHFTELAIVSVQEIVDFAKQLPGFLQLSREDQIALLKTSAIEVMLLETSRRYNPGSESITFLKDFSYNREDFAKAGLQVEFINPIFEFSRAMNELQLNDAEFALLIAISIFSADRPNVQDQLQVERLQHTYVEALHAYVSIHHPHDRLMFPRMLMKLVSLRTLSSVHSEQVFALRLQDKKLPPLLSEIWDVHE
Chain of Glucocorticoid receptor (Homo sapiens) (P04150 whole entry, looked up, the tested form may be a part): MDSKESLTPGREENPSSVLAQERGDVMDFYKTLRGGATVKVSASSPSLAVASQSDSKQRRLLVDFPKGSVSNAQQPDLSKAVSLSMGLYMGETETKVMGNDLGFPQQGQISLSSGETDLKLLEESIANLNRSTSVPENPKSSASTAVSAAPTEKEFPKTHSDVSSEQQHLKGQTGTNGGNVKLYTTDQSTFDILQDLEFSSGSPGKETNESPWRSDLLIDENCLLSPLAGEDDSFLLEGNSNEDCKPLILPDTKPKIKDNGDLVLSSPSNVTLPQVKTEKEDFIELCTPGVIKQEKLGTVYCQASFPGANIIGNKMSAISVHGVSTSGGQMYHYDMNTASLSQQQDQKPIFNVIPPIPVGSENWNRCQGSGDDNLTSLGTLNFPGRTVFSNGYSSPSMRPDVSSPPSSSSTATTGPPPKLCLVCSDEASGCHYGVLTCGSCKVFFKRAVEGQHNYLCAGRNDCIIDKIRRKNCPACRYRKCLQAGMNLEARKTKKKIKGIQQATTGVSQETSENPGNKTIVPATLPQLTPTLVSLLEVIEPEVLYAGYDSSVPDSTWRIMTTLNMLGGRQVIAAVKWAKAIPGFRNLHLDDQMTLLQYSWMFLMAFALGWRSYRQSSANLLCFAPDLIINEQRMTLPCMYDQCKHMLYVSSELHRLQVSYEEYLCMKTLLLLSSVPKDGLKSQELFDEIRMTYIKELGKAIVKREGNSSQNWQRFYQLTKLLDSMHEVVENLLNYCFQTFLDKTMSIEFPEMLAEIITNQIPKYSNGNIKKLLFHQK
Chain of Oxysterols receptor LXR-beta (Homo sapiens) (P55055 whole entry, looked up, the tested form may be a part): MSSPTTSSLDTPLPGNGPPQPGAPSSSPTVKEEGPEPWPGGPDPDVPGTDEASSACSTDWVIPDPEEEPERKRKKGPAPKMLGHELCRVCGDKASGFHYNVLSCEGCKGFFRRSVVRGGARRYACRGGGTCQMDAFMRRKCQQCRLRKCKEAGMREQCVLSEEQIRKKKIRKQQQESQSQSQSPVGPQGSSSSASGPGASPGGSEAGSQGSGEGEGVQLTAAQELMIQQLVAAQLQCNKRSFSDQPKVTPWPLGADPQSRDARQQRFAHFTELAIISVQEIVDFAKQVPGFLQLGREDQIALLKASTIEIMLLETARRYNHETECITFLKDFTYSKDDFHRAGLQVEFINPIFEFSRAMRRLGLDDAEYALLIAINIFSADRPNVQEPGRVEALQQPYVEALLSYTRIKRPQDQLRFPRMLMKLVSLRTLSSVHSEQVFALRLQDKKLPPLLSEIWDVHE
Chain of Bile acid receptor (Homo sapiens) (Q96RI1 whole entry, looked up, the tested form may be a part): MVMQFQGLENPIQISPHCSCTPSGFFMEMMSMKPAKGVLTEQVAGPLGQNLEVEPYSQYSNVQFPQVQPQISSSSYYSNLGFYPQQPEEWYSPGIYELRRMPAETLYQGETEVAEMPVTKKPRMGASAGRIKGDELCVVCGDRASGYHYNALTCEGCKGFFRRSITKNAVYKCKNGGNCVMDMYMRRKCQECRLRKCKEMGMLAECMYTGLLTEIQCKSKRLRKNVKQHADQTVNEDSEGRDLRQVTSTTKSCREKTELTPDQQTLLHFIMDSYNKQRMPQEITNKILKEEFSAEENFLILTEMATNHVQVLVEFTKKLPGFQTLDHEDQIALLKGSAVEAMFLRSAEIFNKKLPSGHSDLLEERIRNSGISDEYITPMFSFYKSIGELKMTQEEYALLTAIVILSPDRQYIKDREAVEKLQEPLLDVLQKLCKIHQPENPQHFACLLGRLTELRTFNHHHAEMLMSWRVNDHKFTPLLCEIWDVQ
Chain of Transcriptional activator Myb (Homo sapiens) (P10242 whole entry, looked up): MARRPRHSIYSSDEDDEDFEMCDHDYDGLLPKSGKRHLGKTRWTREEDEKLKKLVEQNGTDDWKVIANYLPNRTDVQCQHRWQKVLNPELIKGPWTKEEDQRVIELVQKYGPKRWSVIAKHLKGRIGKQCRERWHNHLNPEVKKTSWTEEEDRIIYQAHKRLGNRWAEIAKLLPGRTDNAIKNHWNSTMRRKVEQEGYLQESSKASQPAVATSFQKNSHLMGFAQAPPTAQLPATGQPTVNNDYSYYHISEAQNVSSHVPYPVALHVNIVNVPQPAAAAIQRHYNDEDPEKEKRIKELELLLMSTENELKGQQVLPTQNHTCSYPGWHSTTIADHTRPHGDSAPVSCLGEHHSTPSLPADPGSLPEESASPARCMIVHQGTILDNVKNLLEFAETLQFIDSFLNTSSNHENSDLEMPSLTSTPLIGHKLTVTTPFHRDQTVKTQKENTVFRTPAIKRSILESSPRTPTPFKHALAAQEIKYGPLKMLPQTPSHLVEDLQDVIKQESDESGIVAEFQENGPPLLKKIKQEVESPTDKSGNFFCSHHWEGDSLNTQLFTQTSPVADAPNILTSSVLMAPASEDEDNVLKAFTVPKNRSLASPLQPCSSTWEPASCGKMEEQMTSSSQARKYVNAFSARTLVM
Chain of Nuclear receptor subfamily 4 group A member 2 (Homo sapiens) (P43354 whole entry, looked up, the tested form may be a part): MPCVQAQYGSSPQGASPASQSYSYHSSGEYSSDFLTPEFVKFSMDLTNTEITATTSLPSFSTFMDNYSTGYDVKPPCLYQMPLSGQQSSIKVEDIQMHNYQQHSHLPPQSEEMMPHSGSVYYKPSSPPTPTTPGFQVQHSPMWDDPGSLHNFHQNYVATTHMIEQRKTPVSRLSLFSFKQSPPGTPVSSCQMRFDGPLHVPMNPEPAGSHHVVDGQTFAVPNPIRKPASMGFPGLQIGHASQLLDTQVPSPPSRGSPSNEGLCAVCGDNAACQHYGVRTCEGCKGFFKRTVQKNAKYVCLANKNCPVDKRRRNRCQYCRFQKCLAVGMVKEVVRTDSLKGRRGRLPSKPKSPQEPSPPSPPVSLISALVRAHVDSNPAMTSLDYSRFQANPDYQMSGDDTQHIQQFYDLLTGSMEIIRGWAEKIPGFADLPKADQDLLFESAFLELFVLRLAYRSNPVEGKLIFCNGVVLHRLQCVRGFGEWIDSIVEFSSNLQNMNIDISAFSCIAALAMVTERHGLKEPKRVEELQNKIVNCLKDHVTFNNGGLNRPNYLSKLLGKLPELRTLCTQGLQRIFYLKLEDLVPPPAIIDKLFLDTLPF
Chain of Hepatocyte nuclear factor 4-alpha (Homo sapiens) (P41235 whole entry, looked up): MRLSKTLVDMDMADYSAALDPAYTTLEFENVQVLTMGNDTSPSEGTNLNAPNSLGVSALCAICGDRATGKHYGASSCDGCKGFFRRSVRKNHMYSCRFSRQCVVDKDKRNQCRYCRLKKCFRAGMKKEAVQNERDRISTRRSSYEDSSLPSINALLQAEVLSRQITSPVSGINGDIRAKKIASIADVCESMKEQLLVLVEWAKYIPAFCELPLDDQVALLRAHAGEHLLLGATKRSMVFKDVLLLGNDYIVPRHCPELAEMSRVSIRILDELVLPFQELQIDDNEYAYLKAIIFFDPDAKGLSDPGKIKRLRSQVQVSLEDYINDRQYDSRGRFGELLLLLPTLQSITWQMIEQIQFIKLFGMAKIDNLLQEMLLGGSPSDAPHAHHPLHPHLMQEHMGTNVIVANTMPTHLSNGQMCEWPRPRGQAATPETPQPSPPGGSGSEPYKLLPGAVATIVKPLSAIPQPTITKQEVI

Turning to `O=C(O)c1cccc([N+](=O)[O-])c1`, the compound was called inactive in experiment [1], in [2], in experiment [3], in experiment [4], in [5] and in experiment [6]. The outcome in [7] was inactive.

As to `NC(=O)Nc1ccc(Cl)cc1`, the result in experiment [1], in experiment [2], in experiment [3], in [5], in [6] and in experiment [7] was inactive.

Regarding `O=c1cc(-c2ccccc2)oc2cc(O)cc(O)c12`, the compound was called inactive in experiment [1], in [2], in experiment [4], in experiment [5], in [8] and in experiment [6]. For the same compound, the result in [7] was inactive.

As to `CC1COc2ccccc2N1C(=O)C(Cl)Cl` (stereo not given), the outcome in [1], in experiment [2], in experiment [5], in experiment [6] and in experiment [7] was inactive.

Consider `COc1cc(C=O)ccc1OC(=O)C(C)C`, for which the result in experiment [1], in experiment [2], in [9], in experiment [4], in experiment [8] and in experiment [6] was inactive. Moreover, the result in experiment [7] was inactive.

Regarding `CCC(C)CCCC(C)(C)O` (stereo not given), the compound was classed as inactive in experiment [1], in experiment [2], in experiment [5], in experiment [6] and in experiment [7].

For orientation: AC50 means the concentration giving half of the maximal activity seen. With `COCCCOc1ccnc(CS(=O)c2nc3ccccc3[nH]2)c1C` (stereo not given), the compound was classed as inactive in experiment [1], in experiment [4], in [5], in experiment [8], in experiment [6] and in experiment [7]. Moreover, the AC50 was 23.2 µM (active) in experiment [2] and 27.9 µM (active) in experiment [9].

Take `O=C(O)c1ccc(C(=O)O)cc1`: the outcome in [1], in experiment [2], in experiment [3], in experiment [4], in experiment [5] and in experiment [8] was inactive. Further, the compound was classed as inactive in experiment [6] and in experiment [7].

`CCOC(=S)SSC(=S)OCC`: the compound was called inactive in [1], in [2], in [3], in [5], in experiment [6] and in [7].

For `COC(=O)Cc1cccc2ccccc12`, the call in experiment [1], in experiment [2], in experiment [4], in experiment [6] and in [7] was inactive.

`CCc1ccc(C=O)cc1`: the outcome in experiment [1], in [2], in experiment [3], in experiment [4], in experiment [5] and in experiment [8] was inactive. In addition, the compound was called inactive in [6] and in [7].

As for `O=C=NC1CCC(CC2CCC(N=C=O)CC2)CC1` (stereo not given), the compound was called inactive in experiment [1], in experiment [2], in [4], in [6] and in experiment [7].

In the case of `c1ccc2[nH]ccc2c1`, the call in experiment [1], in [2], in experiment [4], in experiment [8], in experiment [6] and in [7] was inactive.

With `CC(C)c1cccc(O)c1`, the outcome in experiment [1], in experiment [2], in experiment [4], in experiment [5], in experiment [8] and in [6] was inactive. For the same compound, the compound was called inactive in [7].

Turning to `CC(C)CCCCCCCOC(=O)c1ccc(C(=O)OCCCCCCCC(C)C)c(C(=O)OCCCCCCCC(C)C)c1`, the result in experiment [1], in [2], in experiment [3], in experiment [4], in experiment [5] and in experiment [6] was inactive. The compound was called inactive in experiment [7].

As to `CC(=O)OCCOC(C)=O`, the result in experiment [1], in [2], in [3], in [4], in [5] and in experiment [6] was inactive. Moreover, the outcome in [7] was inactive.

On to `COC(=O)OC`, for which the call in experiment [1], in [2], in experiment [9], in [4], in [5] and in experiment [8] was inactive. For the same compound, the call in experiment [6] and in experiment [7] was inactive.

In the case of `CN(C)CCCN`, the compound was called inactive in experiment [10], in experiment [9], in [3], in experiment [4], in [5] and in [6]. Moreover, in experiment [7], the result was inactive.

Turning to `OC1C(O)C(O)C(O)C(O)C1O` (stereo not given), the compound was called inactive in experiment [2], in experiment [9], in experiment [3], in [4], in experiment [5] and in experiment [8]. In addition, the result in experiment [6] and in [7] was inactive.

Consider `CN(CCOc1ccc(CC2SC(=O)NC2=O)cc1)c1ccccn1` (stereo not given), for which the outcome in experiment [10], in experiment [2], in [9], in experiment [4], in experiment [5] and in [8] was inactive. Further, the outcome in experiment [6] and in experiment [7] was inactive.

Consider `COC(=O)C1=C(C)NC(C)=C(C(=O)OCCN(C)Cc2ccccc2)C1c1cccc([N+](=O)[O-])c1` (stereo not given), for which the AC50 in [10] was 0.637 µM (active); in [8], 27.2 µM (active); in experiment [7], 6.96 µM (active). Besides, the compound was classed as inactive in [5] and in experiment [6].

Take `CCCC/C=C\CCCCCCCCCC=O`: the call in experiment [10], in [5], in experiment [6] and in [7] was inactive.

As to `CC(=O)[C@H]1CC[C@H]2[C@@H]3CC=C4C[C@@H](O)CC[C@]4(C)[C@H]3CC[C@]12C`, the outcome in [10], in experiment [3], in experiment [4], in experiment [5], in experiment [8] and in experiment [6] was inactive. Also, in experiment [7], the outcome was inactive.

For `O=c1[nH]nnc2ccccc12`, the call in [10], in experiment [3], in [8], in experiment [6] and in [7] was inactive.

As to `CC(C)=CCC[C@H](C)CC=O`, the result in experiment [10], in experiment [2], in experiment [4], in [5], in experiment [8] and in experiment [6] was inactive. Also, in experiment [7], the compound was called inactive.

As for `C=CC(C)(C)O`, the call in experiment [10], in [3], in [4], in experiment [5], in [6] and in experiment [7] was inactive.

`C#C[C@]1(O)CC[C@H]2[C@@H]3CCC4=Cc5oncc5C[C@]4(C)[C@H]3CC[C@@]21C`: the compound was called inactive in experiment [10], in [4], in [8] and in [7]. Also, the AC50 in experiment [2] was 26.4 µM (active); in [6], 52.5 µM (active).

For the compound `COc1c(Cl)c(Cl)c(Cl)c(Cl)c1Cl`, the outcome in experiment [10], in experiment [3], in [4], in [6] and in experiment [7] was inactive.

Consider `O=C1NC(=O)c2ccccc21`, for which the outcome in experiment [10], in experiment [2], in [4], in [6] and in [7] was inactive.

For the compound `Cc1ccc(C=O)cc1`, the call in experiment [10], in experiment [9], in experiment [8], in [6] and in experiment [7] was inactive.
